From PMC11006913
Changes are numbered by the printed parent chain.

Tests used:
Test in all cases: PBM; 200 nM protein, PBS
Settings in all cases: dsDNA, one strand shown
HOXB4 [1] = molecular target: HOXB4 (Homo sapiens, UniProt P17483 148-234)
ALX4 = ALX4 (Homo sapiens, UniProt Q9H161 200-286)
PRRX1 [2] = molecular target: PRRX1 (Homo sapiens, UniProt P54821 80-166, F113S)
HOXA2 [3] = molecular target: HOXA2 (Homo sapiens, UniProt O43364 129-215, R185T)
HOXA4 [4] = molecular target: HOXA4 (Homo sapiens, UniProt Q00056 201-287, R217L)
HOXB4 [5] = molecular target: HOXB4 (Homo sapiens, UniProt P17483 148-234, V174I)
HOXA2 [6] = molecular target: HOXA2 (Homo sapiens, UniProt O43364 129-215, R185K)
MSX2 [7] = molecular target: MSX2 (Homo sapiens, UniProt P35548 130-214)
MSX2 [8] = molecular target: MSX2 (Homo sapiens, UniProt P35548 130-214, F161Y)
VAX1 [9] = molecular target: VAX1 (Homo sapiens, UniProt Q5SQQ9 86-172, T142I)
HOXA4 [10] = molecular target: HOXA4 (Homo sapiens, UniProt Q00056 201-287, W262F)
PRRX1 [11] = molecular target: PRRX1 (Homo sapiens, UniProt P54821 80-166)
VAX1 [12] = molecular target: VAX1 (Homo sapiens, UniProt Q5SQQ9 86-172, K157R)
VENTX [13] = molecular target: T1, VENTX (Homo sapiens, UniProt O95231 78-163, R121Q)
T1 sequence: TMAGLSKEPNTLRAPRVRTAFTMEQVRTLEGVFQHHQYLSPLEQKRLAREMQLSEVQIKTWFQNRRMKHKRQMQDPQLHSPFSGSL

PAX4 [14] = molecular target: T2, PAX4 (Homo sapiens, UniProt O43316 9-242, R200K)
T2 sequence: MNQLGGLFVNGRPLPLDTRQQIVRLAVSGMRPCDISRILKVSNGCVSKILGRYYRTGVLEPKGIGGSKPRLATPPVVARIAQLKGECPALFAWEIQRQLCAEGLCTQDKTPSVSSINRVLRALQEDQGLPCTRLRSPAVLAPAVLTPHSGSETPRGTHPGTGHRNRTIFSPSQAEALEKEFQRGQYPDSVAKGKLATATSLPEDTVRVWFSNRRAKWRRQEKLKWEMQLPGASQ

VENTX [15] = molecular target: T3, VENTX (Homo sapiens, UniProt O95231 78-163, Y115F)
T3 sequence: T1 sequence with Y38F, Q44R

PAX4 [16] = molecular target: T4, PAX4 (Homo sapiens, UniProt O43316 9-242, R200Q)
T4 sequence: T2 sequence with K192Q

PAX4 [17] = molecular target: T5, PAX4 (Homo sapiens, UniProt O43316 9-242, F177V)
T5 sequence: T2 sequence with F169V, K192R

PAX4 [18] = molecular target: T6, PAX4 (Homo sapiens, UniProt O43316 9-242, F177Y)
T6 sequence: T2 sequence with F169Y, K192R

HOXB6 = HOXB6 (Homo sapiens, UniProt P17509 132-218, K202E)
Chain of HOXB6 (P17509 132-218 K202E): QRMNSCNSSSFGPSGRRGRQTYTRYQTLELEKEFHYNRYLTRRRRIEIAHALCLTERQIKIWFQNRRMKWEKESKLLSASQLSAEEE

Chain of ALX4 (Q9H161 200-286): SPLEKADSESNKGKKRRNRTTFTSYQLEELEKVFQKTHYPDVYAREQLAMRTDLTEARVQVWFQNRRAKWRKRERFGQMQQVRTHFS
Chain of HOXB4 (Homo sapiens, UniProt P17483 148-234, V174I) (P17483 148-234 V174I): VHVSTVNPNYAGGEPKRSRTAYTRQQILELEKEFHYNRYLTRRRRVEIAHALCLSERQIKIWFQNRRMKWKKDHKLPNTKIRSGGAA
Chain of HOXA4 (Homo sapiens, UniProt Q00056 201-287, R217L) (Q00056 201-287 R217L): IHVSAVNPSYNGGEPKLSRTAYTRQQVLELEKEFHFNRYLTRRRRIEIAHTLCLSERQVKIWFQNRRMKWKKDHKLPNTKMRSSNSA
Chain of HOXA4 (Homo sapiens, UniProt Q00056 201-287, W262F) (Q00056 201-287 W262F): as the sequence (Q00056 201-287 R217L) above, with L17R, W62F counted along it
Chain of VAX1 (Homo sapiens, UniProt Q5SQQ9 86-172, K157R) (Q5SQQ9 86-172 K157R): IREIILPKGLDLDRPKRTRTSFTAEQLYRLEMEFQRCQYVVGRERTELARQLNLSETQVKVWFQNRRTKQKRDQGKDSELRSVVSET
Chain of VAX1 (Homo sapiens, UniProt Q5SQQ9 86-172, T142I) (Q5SQQ9 86-172 T142I): as the sequence (Q5SQQ9 86-172 K157R) above, with T57I, R72K counted along it
Chain of HOXA2 (Homo sapiens, UniProt O43364 129-215, R185K) (O43364 129-215 R185K): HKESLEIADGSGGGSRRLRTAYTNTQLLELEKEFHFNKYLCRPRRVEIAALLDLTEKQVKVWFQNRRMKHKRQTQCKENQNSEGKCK
Chain of HOXA2 (Homo sapiens, UniProt O43364 129-215, R185T) (O43364 129-215 R185T): as the sequence (O43364 129-215 R185K) above, with K57T counted along it
Chain of HOXB4 (Homo sapiens, UniProt P17483 148-234) (P17483 148-234): as the sequence (P17483 148-234 V174I) above, with I27V counted along it
Chain of PRRX1 (Homo sapiens, UniProt P54821 80-166, F113S) (P54821 80-166 F113S): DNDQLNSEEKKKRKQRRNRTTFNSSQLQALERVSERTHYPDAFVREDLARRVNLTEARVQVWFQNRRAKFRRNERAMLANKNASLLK
Chain of PRRX1 (Homo sapiens, UniProt P54821 80-166) (P54821 80-166): as the sequence (P54821 80-166 F113S) above, with S34F counted along it
Chain of MSX2 (Homo sapiens, UniProt P35548 130-214) (P35548 130-214): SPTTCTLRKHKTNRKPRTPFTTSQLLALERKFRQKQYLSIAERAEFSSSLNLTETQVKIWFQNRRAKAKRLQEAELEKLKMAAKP
Chain of MSX2 (Homo sapiens, UniProt P35548 130-214, F161Y) (P35548 130-214 F161Y): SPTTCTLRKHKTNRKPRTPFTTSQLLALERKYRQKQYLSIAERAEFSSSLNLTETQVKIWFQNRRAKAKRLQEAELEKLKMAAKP

Sequence	binding signal (HOXB4 [1])	binding signal (ALX4)	binding signal (PRRX1 [2])	binding signal (HOXA2 [3])	binding signal (HOXA4 [4])	binding signal (HOXB4 [5])	binding signal (HOXA2 [6])	binding signal (MSX2 [7])	binding signal (MSX2 [8])	binding signal (VAX1 [9])	binding signal (HOXA4 [10])	binding signal (PRRX1 [11])	binding signal (VAX1 [12])	binding signal (VENTX [13])	binding signal (PAX4 [14])	binding signal (VENTX [15])	binding signal (PAX4 [16])	binding signal (PAX4 [17])	binding signal (PAX4 [18])	binding signal (HOXB6)
CTCAATTA	13.1 upbm affinity estimate (log intensity, higher = more binding, comparable within an allelic series)	13.9 upbm affinity estimate (log intensity, higher = more binding, comparable within an allelic series)	11.2 upbm affinity estimate (log intensity, higher = more binding, comparable within an allelic series)	12.6 upbm affinity estimate (log intensity, higher = more binding, comparable within an allelic series)	12 upbm affinity estimate (log intensity, higher = more binding, comparable within an allelic series)	13.8 upbm affinity estimate (log intensity, higher = more binding, comparable within an allelic series)	13 upbm affinity estimate (log intensity, higher = more binding, comparable within an allelic series)	13.9 upbm affinity estimate (log intensity, higher = more binding, comparable within an allelic series)	13.5 upbm affinity estimate (log intensity, higher = more binding, comparable within an allelic series)	12.8 upbm affinity estimate (log intensity, higher = more binding, comparable within an allelic series)	11.4 upbm affinity estimate (log intensity, higher = more binding, comparable within an allelic series)	13.4 upbm affinity estimate (log intensity, higher = more binding, comparable within an allelic series)	12.9 upbm affinity estimate (log intensity, higher = more binding, comparable within an allelic series)	–	–	–	–	–	–	–
CTAATTGA	13.3 upbm affinity estimate (log intensity, higher = more binding, comparable within an allelic series)	14.1 upbm affinity estimate (log intensity, higher = more binding, comparable within an allelic series)	11.1 upbm affinity estimate (log intensity, higher = more binding, comparable within an allelic series)	13.3 upbm affinity estimate (log intensity, higher = more binding, comparable within an allelic series)	12 upbm affinity estimate (log intensity, higher = more binding, comparable within an allelic series)	14 upbm affinity estimate (log intensity, higher = more binding, comparable within an allelic series)	13.4 upbm affinity estimate (log intensity, higher = more binding, comparable within an allelic series)	13.9 upbm affinity estimate (log intensity, higher = more binding, comparable within an allelic series)	13.5 upbm affinity estimate (log intensity, higher = more binding, comparable within an allelic series)	13.2 upbm affinity estimate (log intensity, higher = more binding, comparable within an allelic series)	11.4 upbm affinity estimate (log intensity, higher = more binding, comparable within an allelic series)	13.5 upbm affinity estimate (log intensity, higher = more binding, comparable within an allelic series)	13.4 upbm affinity estimate (log intensity, higher = more binding, comparable within an allelic series)	12.1 upbm affinity estimate (log intensity, higher = more binding, comparable within an allelic series)	11.5 upbm affinity estimate (log intensity, higher = more binding, comparable within an allelic series)	11.7 upbm affinity estimate (log intensity, higher = more binding, comparable within an allelic series)	11.8 upbm affinity estimate (log intensity, higher = more binding, comparable within an allelic series)	10.4 upbm affinity estimate (log intensity, higher = more binding, comparable within an allelic series)	10.8 upbm affinity estimate (log intensity, higher = more binding, comparable within an allelic series)	–
ATCAATTA	13.4 upbm affinity estimate (log intensity, higher = more binding, comparable within an allelic series)	14.2 upbm affinity estimate (log intensity, higher = more binding, comparable within an allelic series)	11.4 upbm affinity estimate (log intensity, higher = more binding, comparable within an allelic series)	13.3 upbm affinity estimate (log intensity, higher = more binding, comparable within an allelic series)	12.6 upbm affinity estimate (log intensity, higher = more binding, comparable within an allelic series)	14.1 upbm affinity estimate (log intensity, higher = more binding, comparable within an allelic series)	13.6 upbm affinity estimate (log intensity, higher = more binding, comparable within an allelic series)	14 upbm affinity estimate (log intensity, higher = more binding, comparable within an allelic series)	13.7 upbm affinity estimate (log intensity, higher = more binding, comparable within an allelic series)	12.9 upbm affinity estimate (log intensity, higher = more binding, comparable within an allelic series)	11.9 upbm affinity estimate (log intensity, higher = more binding, comparable within an allelic series)	13.6 upbm affinity estimate (log intensity, higher = more binding, comparable within an allelic series)	13.1 upbm affinity estimate (log intensity, higher = more binding, comparable within an allelic series)	12.3 upbm affinity estimate (log intensity, higher = more binding, comparable within an allelic series)	11.8 upbm affinity estimate (log intensity, higher = more binding, comparable within an allelic series)	11.8 upbm affinity estimate (log intensity, higher = more binding, comparable within an allelic series)	12.2 upbm affinity estimate (log intensity, higher = more binding, comparable within an allelic series)	10.7 upbm affinity estimate (log intensity, higher = more binding, comparable within an allelic series)	11.2 upbm affinity estimate (log intensity, higher = more binding, comparable within an allelic series)	10.1 upbm affinity estimate (log intensity, higher = more binding, comparable within an allelic series)
AACAATTA	–	13.6 upbm affinity estimate (log intensity, higher = more binding, comparable within an allelic series)	11.1 upbm affinity estimate (log intensity, higher = more binding, comparable within an allelic series)	–	11.9 upbm affinity estimate (log intensity, higher = more binding, comparable within an allelic series)	13.6 upbm affinity estimate (log intensity, higher = more binding, comparable within an allelic series)	–	13.9 upbm affinity estimate (log intensity, higher = more binding, comparable within an allelic series)	13.5 upbm affinity estimate (log intensity, higher = more binding, comparable within an allelic series)	–	11.3 upbm affinity estimate (log intensity, higher = more binding, comparable within an allelic series)	–	–	11.7 upbm affinity estimate (log intensity, higher = more binding, comparable within an allelic series)	–	–	–	–	–	10 upbm affinity estimate (log intensity, higher = more binding, comparable within an allelic series)
CTAATTAG	13.6 upbm affinity estimate (log intensity, higher = more binding, comparable within an allelic series)	14.7 upbm affinity estimate (log intensity, higher = more binding, comparable within an allelic series)	12 upbm affinity estimate (log intensity, higher = more binding, comparable within an allelic series)	14.2 upbm affinity estimate (log intensity, higher = more binding, comparable within an allelic series)	12.6 upbm affinity estimate (log intensity, higher = more binding, comparable within an allelic series)	14.2 upbm affinity estimate (log intensity, higher = more binding, comparable within an allelic series)	14.3 upbm affinity estimate (log intensity, higher = more binding, comparable within an allelic series)	14.2 upbm affinity estimate (log intensity, higher = more binding, comparable within an allelic series)	13.9 upbm affinity estimate (log intensity, higher = more binding, comparable within an allelic series)	14.1 upbm affinity estimate (log intensity, higher = more binding, comparable within an allelic series)	12.6 upbm affinity estimate (log intensity, higher = more binding, comparable within an allelic series)	13.7 upbm affinity estimate (log intensity, higher = more binding, comparable within an allelic series)	14.3 upbm affinity estimate (log intensity, higher = more binding, comparable within an allelic series)	13 upbm affinity estimate (log intensity, higher = more binding, comparable within an allelic series)	12.5 upbm affinity estimate (log intensity, higher = more binding, comparable within an allelic series)	12.8 upbm affinity estimate (log intensity, higher = more binding, comparable within an allelic series)	13.1 upbm affinity estimate (log intensity, higher = more binding, comparable within an allelic series)	11.2 upbm affinity estimate (log intensity, higher = more binding, comparable within an allelic series)	11.8 upbm affinity estimate (log intensity, higher = more binding, comparable within an allelic series)	10.2 upbm affinity estimate (log intensity, higher = more binding, comparable within an allelic series)
AATTAGTC	12.4 upbm affinity estimate (log intensity, higher = more binding, comparable within an allelic series)	–	–	–	–	13 upbm affinity estimate (log intensity, higher = more binding, comparable within an allelic series)	–	13.5 upbm affinity estimate (log intensity, higher = more binding, comparable within an allelic series)	13 upbm affinity estimate (log intensity, higher = more binding, comparable within an allelic series)	–	–	–	12.3 upbm affinity estimate (log intensity, higher = more binding, comparable within an allelic series)	–	11.7 upbm affinity estimate (log intensity, higher = more binding, comparable within an allelic series)	–	12.1 upbm affinity estimate (log intensity, higher = more binding, comparable within an allelic series)	10.4 upbm affinity estimate (log intensity, higher = more binding, comparable within an allelic series)	10.8 upbm affinity estimate (log intensity, higher = more binding, comparable within an allelic series)	–
